# High-throughput results as filed in PubChem BioAssay.
# Most compounds without a hit are left out; they make up all but 12% or so of the library.
# G9a block: qHTS Assay for Inhibitors of Histone Lysine Methyltransferase G9a | Histone-lysine N-methyltransferase EHMT2 (Homo sapiens), Q96KQ7 | G9a H3K9 monomethylation, AlphaScreen, 2 h | Potency, µM (titrated, usually from 102 µM), for the others: at the top dose activity, negative = inhibition, hits mostly inhibitors | actives 8.8% (n = 350,000); note: % is set by controls: 0 for no effect and ±100 for the full control effect; nearly all actives have a fitted effect of over 75% in size
#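 G9a (20 nM) preincubated 15 min RT with compounds, then 500 nM biotinylated H3K9 peptide and 20 uM SAM added; 2 h RT reaction. Monomethyl-H3K9 product detected by AlphaScreen with anti-H3K9me1 antibody, streptavidin donor and anti-rabbit IgG acceptor beads.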
# JMJD2A Tudor inh: qHTS Assay for Inhibitors of JMJD2A-Tudor Domain | AlphaScreen JMJD2A-Tudor / H3K4me3 peptide binding | actives 4.4% (n = 390,000) | AID 504339, 2011 | Potency, µM (top dose mostly 114 µM), without a hit: top-dose activity change, negative = inhibition, most hits filed as inhibitors; note: % is set by controls: 0 for no effect and ±100 for the full control effect; nearly all actives have a fitted effect of over 50% in size
# Target sequence (O75164 whole entry, looked up, the tested form may be a part): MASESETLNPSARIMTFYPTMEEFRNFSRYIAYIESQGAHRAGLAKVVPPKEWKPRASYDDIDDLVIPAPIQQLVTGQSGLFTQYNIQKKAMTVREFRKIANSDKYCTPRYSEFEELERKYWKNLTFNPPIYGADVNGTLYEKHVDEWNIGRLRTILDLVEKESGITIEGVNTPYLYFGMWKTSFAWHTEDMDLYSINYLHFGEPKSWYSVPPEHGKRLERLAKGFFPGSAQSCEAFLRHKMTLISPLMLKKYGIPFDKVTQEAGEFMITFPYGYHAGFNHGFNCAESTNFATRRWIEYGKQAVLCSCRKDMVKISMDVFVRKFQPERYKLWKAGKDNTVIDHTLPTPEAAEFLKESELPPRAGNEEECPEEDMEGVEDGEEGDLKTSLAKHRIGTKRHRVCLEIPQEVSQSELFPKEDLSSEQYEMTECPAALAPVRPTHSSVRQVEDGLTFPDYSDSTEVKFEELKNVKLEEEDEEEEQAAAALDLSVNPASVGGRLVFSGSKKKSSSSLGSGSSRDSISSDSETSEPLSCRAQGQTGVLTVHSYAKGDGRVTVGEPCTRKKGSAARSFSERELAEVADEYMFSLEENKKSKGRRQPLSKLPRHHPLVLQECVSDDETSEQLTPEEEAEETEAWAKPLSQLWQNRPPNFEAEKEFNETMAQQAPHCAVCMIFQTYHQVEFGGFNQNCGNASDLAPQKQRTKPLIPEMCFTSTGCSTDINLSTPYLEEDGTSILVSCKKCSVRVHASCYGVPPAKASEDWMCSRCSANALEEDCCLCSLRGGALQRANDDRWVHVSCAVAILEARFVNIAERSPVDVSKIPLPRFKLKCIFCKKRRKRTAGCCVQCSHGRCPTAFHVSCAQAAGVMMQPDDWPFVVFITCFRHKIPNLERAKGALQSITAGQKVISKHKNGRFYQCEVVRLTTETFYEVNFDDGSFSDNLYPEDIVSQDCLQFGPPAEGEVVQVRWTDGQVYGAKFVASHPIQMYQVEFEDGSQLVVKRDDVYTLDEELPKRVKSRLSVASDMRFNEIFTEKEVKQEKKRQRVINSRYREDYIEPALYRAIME
# Sfp inh: qHTS Assay for Inhibitors of Bacillus subtilis Sfp phosphopantetheinyl transferase (PPTase) | 4'-phosphopantetheinyl transferase ffp (Bacillus subtilis), Q9F4F7 | Biochemical Sfp PPTase activity, qHTS | Potency, µM, for inactives: largest response in the series, negative = inhibition, actives largely listed as inhibitors | actives 3.5% (n = 310,000);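 note: the enzyme is Sfp with the accession as filed and its product quenches rhodamine fluorescence; 0% = enzyme reaction without inhibitor and -100% = no enzyme wells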
#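 Fluorescence-quenching assay with 15 nM Sfp, 5 uM rhodamine-CoA and 12.5 uM BHQ-2-labelled ybbR peptide in pH 7.6 Hepes/MgCl2 buffer. Enzyme was pre-incubated with compound for 15 min at room temperature. Rate was taken from the 30-min fluorescence change (525/598 nm).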
# HP1b binding inh: HTS for Inhibitors of HP1-beta Chromodomain Interactions with Methylated Histone Tails; AlphaScreen HP1-beta / biotin-H3K9me3 peptide binding; Potency, µM (top dose mostly 114 µM), for inactives: at the top dose activity change, negative = inhibition, usual class: inhibitors; actives 0.56% (n = 390,000); AID 540317, 2011; note: nearly all actives have a fitted effect of over 70% in size
#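 Compound inhibition of the preformed complex between 50 nM HP1-beta and 50 nM biotinylated H3K9me3 peptide was read by AlphaScreen. Buffer was PBS pH 7.4 with 0.01% Tween-20. Incubations ran 30 min at room temperature, with 10 ug/mL donor/acceptor beads.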
# BAZ2B inh: qHTS Assay for Inhibitors of BAZ2B; actives 4.4% (n = 360,000); AlphaScreen BAZ2B-H3K14Ac peptide displacement; Bromodomain adjacent to zinc finger domain protein 2B (Homo sapiens), Q9UIF8; AID 504333, 2011; Potency, µM (highest dose often 114 µM), for the others: at the top dose activity change, negative = inhibition, most hits filed as inhibitors; note: % is set by controls: 0 for no effect and ±100 for the full control effect; nearly all actives have a fitted effect of over 60% in size
#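 BAZ2B 50 nM plus b-H3(5-23)K14Ac 50 nM, PBS pH 7.4/0.01% Tween-20, 30 min RT; compound added (max 110 uM), 30 min RT; streptavidin donor/Ni-chelate acceptor beads 10 ug/mL final, 20 min dark; AlphaScreen read.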
# The depositor's hits bear a star; ? = inconclusive; . = no result given; ! = not active in a repeat; [ ] = remark or other dose. Calls come from the whole dose curve; as a rule, active = well fitted curve in the direction sought with a large enough effect; inconclusive = small, poorly fitted or top-dose-only effect, or another doubt; inactive = no such curve, though single readings can be large; an effect the other way counts as inactive or inconclusive. Potency is the fitted concentration of half-maximal effect.
SMILES,G9a block,JMJD2A Tudor inh,Sfp inh,HP1b binding inh,BAZ2B inh
O=S1(=O)c2cccc3cccc(c23)N1Cc1nnc(-c2ccccc2Br)o1,56µM*,-15%[11.4 µM],1%,-13%,6%
O=C(NCCc1ccccc1)c1ccccc1C(=O)NCCc1ccccc1,.,-10%,.,44%,.
Cn1cc(CNC(=O)CC2C(=O)NCCN2CC(C)(C)C)cn1 (stereo not drawn),50µM*,-4%,14%,10%,2%
COc1cc(NCCCC(C)N)c2ncccc2c1 (stereo not drawn),?,22µM*,56µM*,-10%,32µM*
CC1(C)CC(N=c2cc(-c3ccccc3)oc3ccc(Cl)cc23)CC(C)(C)N1,71µM*,-23%,-30%,19%,?
CCCCC[C@H]1CN(CCc2ccccc2)C(=O)[C@@H]1CC(=O)NCc1ccc(OC)cc1,45µM*,-15%,-7%,53%,12%
COc1ccc(-c2ccc(S(=O)(=O)N3CCOCC3)cc2)cc1,6%[12.7 µM],-3%,10%,29%,-1%
CCOc1ccc(C(=O)CSc2nnc(C3CC3)n2C)cc1,?,8%,?,1%,6%
O=C(Nc1cc(Sc2ccccn2)cc([N+](=O)[O-])c1)c1ccc([N+](=O)[O-])cc1,-13%[12.7 µM],3.2µM*,5%,-11%,?
CCOC(=O)C1=C(CSc2nc(-c3ccncc3)ccc2C#N)OC(N)=C(C#N)C1c1ccc(OC)cc1 (stereo not drawn),40µM*,?,?,8%,?
COc1ccccc1Cn1c(=S)[nH]c2cc(C(=O)NCC3CCCO3)ccc2c1=O (stereo not drawn),-9%,-9%,6%,13%,3%
C[N+]1(C2CCC3CCCC2C3O)CCCCC1 (stereo not drawn),?,20µM*,-16%,7%,-12%
CCOC(=O)c1cc2sccc2n1CC(=O)N1CCc2ccccc21,-5%[12.7 µM],-18%,-6%,31%,-5%
Cc1ccc(Nc2ccc(S(=O)(=O)N3CCOCC3)cc2[N+](=O)[O-])c(C)c1,35µM*,?,-12%,?,10µM*
CCOc1ccccc1NC(=O)CSc1nnc(-c2ccccn2)n1Cc1ccco1,-51%,?,-22%,15%,?
CCCN1C(=O)/C(=C/c2nc3ccccc3c(=O)[nH]2)c2ccccc21,?,?,-31%,?,?
N#CCNC1CC(=O)N(c2ccc(F)cc2)C1=O (stereo not drawn),7.9µM*,-19%,?,1%,-6%
N#CCC(=O)N/N=C/c1c(-c2ccccc2)n(-c2ccccc2)c2ccccc12,15%,-6%,56µM*,15%[57 µM],-29%
CCOc1cc(C(=O)Nc2cc(C)ccc2OC)ccc1OCC(=O)N1CCCCC1,19%[59 µM],-3%,-6%,9%,2%
CSCCC(NC(N)=O)C(=O)NCc1ccccc1Cl (stereo not drawn),8%[12.7 µM],2%,16%,17%,-5%
COC(C/C=C/[C@H](O)COCc1ccccc1)OC,33%[59 µM],-8%,15%,31%,6%
Cc1cccn2c(=O)c(/C=C3\SC(=S)NC3=O)c(NCCCN3CCOCC3)nc12,13µM*,-16%,4µM*,20%,-37%
C=CCNC(=O)c1ccc(Sc2ccccc2)c([N+](=O)[O-])c1,-9%[2.33 µM],-26%,-2%,1%,-38%
NC(=O)N1CCC2(CC1)NC(=O)N(c1ccccc1)N2,7.9µM*,-4%,-7%,34%,-16%
CC(=O)NNc1nc(-c2ccc(C)cc2)cs1,32µM*,-11%[11.4 µM],40µM*,16%,-19%
SMILES,G9a block,JMJD2A Tudor inh,Sfp inh,HP1b binding inh,BAZ2B inh
CN1CCCN(C(=O)c2ccc(Cl)c(S(=O)(=O)N(C)c3ccccc3)c2)CC1,50µM*,-13%,9%,28%,0%
CCCCN(CCCNC(=O)c1cc(Nc2ccc(OC)c(OC)c2)nc2ccccc12)Cc1ccccc1,11µM*,28µM*,.,?,.
COc1ccccc1NS(=O)(=O)c1cc(NC(=O)c2ccncc2)ccc1N1CCOCC1,?,-32%,79µM*,?,6%
C#CCOCCOCCOCCNc1nc(N2CCN(C(=O)[C@H]([C@@H](C)O)n3cc(CCCCN)nn3)CC2)nc(N2CCN(C(=O)[C@H](Cc3ccc(O)cc3)n3cc(CCO)nn3)CC2)n1,50µM*,?,?,43%,?
COc1ccc(C2C(C(=O)c3ccc(C)o3)=C(O)C(=O)N2Cc2ccco2)cc1OC (stereo not drawn),.,4%,45µM*,31%,?
Cn1ccc(/C=N/N=C2/NC(=O)CS2)n1,10µM*,-1%,?,39%,-20%
CC1CCCN(S(=O)(=O)c2ccc(NC(=O)Cc3ccc(S(=O)(=O)N4CCOCC4)s3)cc2)C1 (stereo not drawn),4µM*,-21%,.,-5%,7%
Cc1cccc(N2CCN(C(=O)c3ccc4c(c3)N(Cc3cccc(Cl)c3)C(=O)c3ccccc3S4=O)CC2)c1C (stereo not drawn),-17%[59 µM],-19%,.,37%,-8%
Cc1cccc(C)c1OCC(=O)NC1CC1,60%,2%,50µM*,21%,1%
O=C(CN1C(=O)NC(c2ccccc2)(c2ccccc2)C1=O)Nc1ccc2[nH]c(=O)[nH]c2c1,?,-24%,5%,-8%,?
COc1ccc(-n2nnnc2SCC(=O)NCc2ccco2)cc1OC,50µM*,-22%,11%,5%,?
COc1ccc(C(=O)NC2CCN(CC(=O)Nc3cccc(C)c3)CC2)cc1OC,15%[59 µM],-10%,7%,24%,5%
CCOc1ccccc1NC(=O)CN1C(=O)C(=O)c2ccccc21,4%[59 µM],-15%,.,29%,-12%
O=C1c2ccc([N+](=O)[O-])cc2S(=O)(=O)N1Cc1ccccc1,11µM*,?,-7%,?,?
Cc1ccc(N=Cc2cc(Cc3ccccc3Cl)cc([N+](=O)[O-])c2O)c(O)c1,32µM*,14µM*,50µM*,?,25µM*
O=C(N/N=C/c1cccs1)c1n[nH]c2c1CCCC2,.,-1%,2%,27%,-3%
CC(=O)Nc1ccc(S(=O)(=O)N2CCc3cc4c(cc3C2C)OCCCO4)cc1 (stereo not drawn),-14%,-20%,6%,21%,?
N#Cc1c(N2C(=O)c3ccc(C(=O)O)cc3C2=O)sc2c1CCCC2,-20%,-1%,26%,43%,2%
CSc1nsc(/C=C/Nc2ccc(F)cc2F)c1C#N,32µM*,?,-1%,-25%,?
Cc1cc2cc(CCNC(=O)c3ccc(Br)o3)c(=O)[nH]c2cc1C,18µM*,-22%,28µM*,32%,-23%
c1ccc(COc2ncnc3c2ncn3CCCNCCN2CCOCC2)cc1,.,-26%,.,9%,.
